This passage reports growth inhibition results from PubChem BioAssay (NCI).

This is part of a sample that, as a whole, favours compounds with a hit. Of some 79,000 tested, about 15% had one in any assay. A number with no mark means an inactive call. The source made the active and inactive calls. No stated cut-off is given here; in the data, active means growth inhibition above about 70%; inactive means the rest.

The assay is described as follows: NCI Yeast Anticancer Drug Screen. Data for the mec2-1 strain (AID 157). Particulars: S. cerevisiae mec2-1 strain, at 11.0 µM, active compounds read high. In a few lines:
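Cells of the genetically defined mec2-1 yeast strain are incubated with test compound. Inhibition of growth is calculated against vehicle-treated controls.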
`O=[N+]([O-])c1cc[n+]([O-])cc1`: the growth inhibition was 0%.

With `CC1(C)CC(=O)C(/C=N/c2nc(-c3ccccc3)cs2)=C(O)C1`, the growth inhibition is 8%.

Regarding `Nc1nc(N)c2nc(CNc3ccc(C(=O)NC(CCC(=O)O)C(=O)O)cc3F)cnc2n1` (stereo not drawn), the growth inhibition was 81% (active).

On to `COC(=O)CC1(O)C(/C=C/c2ccccc2)C(C(=O)OC)C(=O)C(C(=O)OC)C1C(=O)OC` (stereo not drawn), for which the growth inhibition is -4%.

With `CC(C)(C)c1ccc(NS(=O)(=O)c2ccc(N)cc2)cc1`, the growth inhibition was 6%.

Regarding `CCN(CC)CCNc1ccc([N+](=O)[O-])c2nc3ccccc3c(N)c12`, the growth inhibition was -11%.

Turning to `CCCCN(CCCC)C(=O)/C=C/c1ccccc1`, the growth inhibition was -6%.

For `O=c1[nH]c(-c2ccccc2)nc2c1sc1nc3ccccc3n12`, the growth inhibition is -30%.

For the compound `O=[N+]([O-])c1ccc2c(c1)/C(=N/N=C1c3ccccc3Cc3ccccc31)c1cc([N+](=O)[O-])cc([N+](=O)[O-])c1-2`, the growth inhibition was 99% (active).

Regarding `CC(C)C(C)/C=C\C(C)C1CCC2C3=CC=C4CC(O)CCC4(C)C3CCC21C` (stereo not drawn), the growth inhibition is -2%.

Take `O=C1Nc2ccc(Br)cc2C1=Nc1ccc2c(c1)OCO2`: the growth inhibition is -54%.

On to `CCCCOCn1c(=O)[nH]c(=O)c2cc(Br)ccc21`, for which the growth inhibition is 2%.

On to `Cc1ccc(S/C(=C\C(=O)O)c2ccccc2)cc1`, for which the growth inhibition was -4%.

For the compound `O=[N+]([O-])/C=C/c1cc(Cl)c(/C=C/[N+](=O)[O-])cc1Cl`, the growth inhibition was 65%.

Turning to `Cc1cc(S(=O)(=O)Nc2nnc3cnc4ccccc4n23)c(S)cc1Cl`, the growth inhibition is 6%.

As to `O=C(/C=C/c1cc(Cl)cc(Cl)c1O)c1cccc(O)c1`, the growth inhibition is 85% (active).

With `NC1CCCCC1N.Nc1c(N=Nc2ccc(-c3ccc(N=Nc4cc(S(=O)(=O)[O-])c5ccccc5c4N)cc3)cc2)cc(S(=O)(=O)[O-])c2ccccc12.[OH3+].[OH3+].[Pt+4]`, the growth inhibition is 66%.

`COC(=O)CCC(NC(=S)N/N=C(\C)c1ccccn1)C(=O)OC` (stereo not drawn): the growth inhibition was 12%.

For `NC(=O)C(=O)NNc1ccccc1`, the growth inhibition was 48%.

Take `COc1cc(C2SCC(=O)N2c2ccc(-c3ccc(-n4c(-c5ccccc5)nc5ccccc5c4=O)cc3)cc2)ccc1O` (stereo not drawn): the growth inhibition is 0%.

Turning to `COc1ccc(/C=C/c2sc3ccccc3[n+]2CCCCI)cc1OC`, the growth inhibition is -11%.

For the compound `Cc1c(C(C)C)cc(OCCO)cc1C(C)C`, the growth inhibition was -8%.

`Cc1cc(NCCCCCCCCNc2cc(C)nc3cc(N)ccc23)c2ccc(N)cc2n1`: the growth inhibition is 91% (active).

With `C=C(Cl)COC(=O)Nc1cccc(Cl)c1`, the growth inhibition is -25%.

For `CC(=O)OC1CC2C(C)(C)C(=O)C=C[C@]2(C)C2CCC3(C)C(=CCC3[C@H](CO)C[C@H](O)C(=O)C(C)(C)O)[C@]12C` (stereo partly drawn), the growth inhibition is -77%.

`COc1ccc(/C=C/C(=O)c2ccccc2)cc1OC`: the growth inhibition was -2%.

As for `COc1c(O)c(C=O)c(Br)c(C=O)c1O`, the growth inhibition was 14%.

For the compound `O=[N+]([O-])c1cc(Cl)cnc1Br`, the growth inhibition was 69%.

Turning to `Cc1ccc2c(c1)C1(SC(C)C(=O)N1c1ccc(Cl)cc1)C(=O)N2` (stereo not drawn), the growth inhibition is 12%.

Turning to `COc1cc(CSc2ccc(O)cc2)cc(O)c1O`, the growth inhibition is -1%.

Consider `Cc1ccc2c3ccc4c(c3n(C)c2c1)C(=O)C=CC4=O`, for which the growth inhibition is -3%.

Regarding `O=C(Nc1ccc(Cl)cc1)Nc1nnc2nc(C(C(=O)c3cccc([N+](=O)[O-])c3Cl)c3nc4nnc(NC(=O)Nc5ccc(Cl)cc5)n4[nH]c3=O)c(=O)[nH]n12`, the growth inhibition is -12%.

`O=C(O)C1CC(c2ccccc2)=NN1c1ccccc1` (stereo not drawn): the growth inhibition was -42%.

For the compound `CCCCc1ccc(-n2c(C)c(COC(=O)NC)c(COC(=O)NC)c2C)cc1`, the growth inhibition is 24%.

As to `CCC(=O)c1cc(C(=O)C(=S)SC)cc(C(=O)C(=S)SC)c1`, the growth inhibition is 98% (active).

Take `CCn1c(O)c(C=Nc2ccccc2)s/c1=N/Nc1nc(-c2ccccc2)cs1`: the growth inhibition was -1%.

On to `Cc1ccccc1N=C(NO)c1ccccc1`, for which the growth inhibition is -5%.

`Cc1nc2ccccc2nc1NNc1ccccc1`: the growth inhibition is 9%.
